Measurements reported in PubChem BioAssay AID1159580 (chemical genetic matrix, 2015).
Hit rate of the full screen: of about 5,500 compounds, about 2,000 (36%) were called active. Another 18% or so got no clear call; they are omitted. No stated cut-off is given here; in the data, active means normalized growth mostly below about 0.91 (no sharp cut-off); inconclusive means no clear call, values can overlap the other calls; inactive means mostly above about 0.92. The list shows a part of the results.

Test: chemical genetic growth profiling, strain panel (AID 1159580);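 further: tested at 20 µM; growth read once vehicle control cultures reached saturation at 30 °C; 1 = growth at the plate median or of vehicle wells; lower values mean less growth of the strain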
Conditions: S. cerevisiae deletion strains, growth OD
[1] = locus YAR019C, strain CDC15, active compounds read low
[2] = locus YBL105C, strain PKC1, active compounds read low
[3] = locus YBR135W, strain CKS1, active compounds read low
[4] = locus YBR136W, strain MEC1, active compounds read low
[5] = locus YBR160W, strain CDC28, active compounds read low
[6] = locus YDL017W, strain CDC7, active compounds read low
[7] = locus YDL028C, strain MPS1, active compounds read low
[8] = locus YDL101C, strain DUN1, active compounds read low
[9] = locus YDL108W, strain KIN28, active compounds read low
[10] = locus YDL132W, strain cdc53, active compounds read low
[11] = locus YDL214C, strain PRR2, active compounds read low
[12] = locus YDR052C, strain DBF4, active compounds read low
[13] = locus YDR054C, strain cdc34, active compounds read low
[14] = locus YDR226W, strain ADK1, active compounds read low
[15] = locus YDR477W, strain SNF1, active compounds read low
[16] = locus YER123W, strain YCK3, active compounds read low
[17] = locus YER133W, strain GLC7, active compounds read low
[18] = locus YFL009W, strain cdc4, active compounds read low
[19] = locus YFL029C, strain CAK1, active compounds read low
[20] = locus YFR003C, strain YPI1, active compounds read low
[21] = locus YFR019W, strain FAB1, active compounds read low
[22] = locus YFR028C, strain CDC14, active compounds read low
[23] = locus YGR040W, strain KSS1, active compounds read low
[24] = locus YGR052W, strain FMP48, active compounds read low
[25] = locus YGR092W, strain DBF2, active compounds read low
[26] = locus YHR030C, strain SLT2, active compounds read low
[27] = locus YHR079C, strain IRE1, active compounds read low
[28] = locus YHR082C, strain KSP1, active compounds read low
[29] = locus YHR205W, strain SCH9, active compounds read low
[30] = locus YIL147C, strain SLN1, active compounds read low
[31] = locus YJL095W, strain BCK1, active compounds read low
[32] = locus YJL128C, strain PBS2, active compounds read low
[33] = locus YJL157C, strain FAR1, active compounds read low
[34] = locus YJR016C, strain ILV3, active compounds read low
[35] = locus YJR066W, strain TOR1 (second series), active compounds read low
[36] = locus YJR066W, strain TOR1, active compounds read low
[37] = locus YKL048C, strain ELM1, active compounds read low
[38] = locus YKL067W, strain YNK1, active compounds read low
[39] = locus YKL101W, strain HSL1, active compounds read low
[40] = locus YKL193C, strain SDS22, active compounds read low
[41] = locus YKL203C, strain TOR2, active compounds read low
[42] = locus YLR113W, strain HOG1, active compounds read low
[43] = locus YLR133W, strain CKI1, active compounds read low
[44] = locus YLR403W, strain SFP1, active compounds read low
[45] = locus YML070W, strain DAK1, active compounds read low
[46] = locus YMR001C, strain CDC5, active compounds read low
[47] = locus YMR205C, strain PFK2 (second series), active compounds read low
[48] = locus YMR277W, strain FCP1, active compounds read low
[49] = locus YNL006W, strain LST8, active compounds read low
[50] = locus YNL020C, strain ARK1, active compounds read low
[51] = locus YNL161W, strain CBK1, active compounds read low
[52] = locus YNL183C, strain NPR1, active compounds read low
[53] = locus YNL207W, strain RIO2, active compounds read low
[54] = locus YNL222W, strain SSU72, active compounds read low
[55] = locus YNL307C, strain MCK1 (second series), active compounds read low
[56] = locus YOL078W, strain AVO1, active compounds read low
[57] = locus YOL136C, strain PFK27, active compounds read low
[58] = locus YOR061W, strain CKA2, active compounds read low
[59] = locus YOR119C, strain RIO1, active compounds read low
[60] = locus YOR231W, strain MKK1, active compounds read low
[61] = locus YOR329C, strain SCD5, active compounds read low
[62] = locus YPL031C, strain PHO85, active compounds read low
[63] = locus YPL153C, strain RAD53, active compounds read low
[64] = locus YPL204W, strain HRR25, active compounds read low
[65] = locus YPL209C, strain IPL1, active compounds read low
[66] = locus YPL256C, strain CLN2, active compounds read low
[67] = locus YPR025C, strain CCL1, active compounds read low
[68] = locus YPR106W, strain ISR1, active compounds read low
[69] = locus YPR111W, strain DBF20, active compounds read low
[70] = strain NNK1, active compounds read low
[71] = strain TSCII, active compounds read low

Measured: normalized growth

Cc1onc(-c2c(Cl)cccc2Cl)c1C(=O)NC(C)(C)CC(C)(C)C
inactive: [1] 0.998 | [2] 0.99 | [3] 0.991 | [4] 0.989 | [5] 0.997 | [6] 0.997 | [7] 0.976 | [8] 0.994 | [9] 0.983 | [10] 0.992 | [11] 0.945 | [12] 0.991 | [13] 0.995 | [14] 0.999 | [15] 0.977 | [16] 0.919 | [17] 0.97 | [18] 0.995 | [19] 0.998 | [20] 0.992 | [21] 0.972 | [22] 0.995 | [23] 0.956 | [24] 1.04 | [25] 0.969 | [26] 1.12 | [27] 1.05 | [28] 1.08 | [29] 0.955 | [30] 0.99 | [31] 1.07 | [32] 0.945 | [33] 0.953 | [34] 0.992 | [35] 0.951 | [36] 1.09 | [37] 0.982 | [38] 0.961 | [39] 0.953 | [40] 0.996 | [41] 1.04 | [42] 0.962 | [43] 0.965 | [44] 0.927 | [45] 0.932 | [46] 0.998 | [47] 0.966 | [48] 0.998 | [49] 0.988 | [50] 0.971 | [51] 0.995 | [52] 1.03 | [53] 0.991 | [54] 0.989 | [55] 1 | [56] 0.992 | [57] 0.95 | [58] 0.959 | [59] 0.992 | [60] 1.02 | [61] 0.994 | [62] 0.979 | [63] 0.964 | [64] 0.977 | [65] 0.993 | [66] 1.08 | [67] 0.992 | [68] 0.993 | [69] 0.989 | [70] 0.99 | [71] 0.995

Cc1onc(-c2c(F)cccc2Cl)c1C(=O)ON=C1C2CC3CC(C2)CC1C3
active: [2] 1.11 [resistant] | [3] 1.09 [resistant] | [4] 1.08 [resistant] | [5] 1.08 [resistant] | [6] 1.08 [resistant] | [7] 1.08 [resistant] | [9] 1.09 [resistant] | [14] 1.06 [resistant] | [20] 1.09 [resistant] | [30] 1.1 [resistant] | [40] 1.08 [resistant] | [42] 0.816 | [46] 1.07 [resistant] | [49] 1.1 [resistant] | [51] 1.08 [resistant] | [54] 1.1 [resistant] | [61] 1.1 [resistant] | [65] 1.09 [resistant] | [67] 1.1 [resistant]
inactive: [1] 1.06 | [8] 0.97 | [10] 1.06 | [11] 0.955 | [12] 0.997 | [13] 1.04 | [15] 0.965 | [16] 0.939 | [17] 0.979 | [18] 1.06 | [19] 1.07 | [21] 0.967 | [22] 1.02 | [23] 0.953 | [24] 0.974 | [25] 0.982 | [26] 0.895 | [27] 0.967 | [28] 0.981 | [29] 0.85 | [31] 0.968 | [32] 1.01 | [33] 0.95 | [34] 1.04 | [35] 0.924 | [36] 0.98 | [37] 0.968 | [38] 0.974 | [39] 0.94 | [41] 0.969 | [43] 0.951 | [44] 0.894 | [45] 0.934 | [47] 0.971 | [48] 1.06 | [50] 0.955 | [52] 0.917 | [53] 1.03 | [55] 0.953 | [56] 1.05 | [57] 0.933 | [58] 0.965 | [59] 0.976 | [60] 0.9 | [62] 0.975 | [63] 0.959 | [64] 0.931 | [66] 0.866 | [68] 1.04 | [69] 1.06 | [70] 1.03 | [71] 1.04
